This is a sample that favours compounds with a hit; in the whole collection about 3.6% have one here.
Pf apPOL block: Pf-apPOL DNA polymerase inhibition. AID 1794808. Recombinant Pf-apPOL, molecular beacon fluorescence, 1.5 h. 210,000 compounds, 0.25% hits. inhibition, % at 10 µM
mHTT-CaM PPI inh: disrupts binding of mutant huntingtin to calmodulin; P42858; AlphaScreen His-mHTT/GST-CaM binding, luminescence; inhibition, % at 15 µM; 190,000 compounds, 3.6% hits; AID 1671202;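 further: 0% = both proteins with DMSO and 100% = one protein alone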
Target sequence (P42858 whole entry, looked up, stated change not applied): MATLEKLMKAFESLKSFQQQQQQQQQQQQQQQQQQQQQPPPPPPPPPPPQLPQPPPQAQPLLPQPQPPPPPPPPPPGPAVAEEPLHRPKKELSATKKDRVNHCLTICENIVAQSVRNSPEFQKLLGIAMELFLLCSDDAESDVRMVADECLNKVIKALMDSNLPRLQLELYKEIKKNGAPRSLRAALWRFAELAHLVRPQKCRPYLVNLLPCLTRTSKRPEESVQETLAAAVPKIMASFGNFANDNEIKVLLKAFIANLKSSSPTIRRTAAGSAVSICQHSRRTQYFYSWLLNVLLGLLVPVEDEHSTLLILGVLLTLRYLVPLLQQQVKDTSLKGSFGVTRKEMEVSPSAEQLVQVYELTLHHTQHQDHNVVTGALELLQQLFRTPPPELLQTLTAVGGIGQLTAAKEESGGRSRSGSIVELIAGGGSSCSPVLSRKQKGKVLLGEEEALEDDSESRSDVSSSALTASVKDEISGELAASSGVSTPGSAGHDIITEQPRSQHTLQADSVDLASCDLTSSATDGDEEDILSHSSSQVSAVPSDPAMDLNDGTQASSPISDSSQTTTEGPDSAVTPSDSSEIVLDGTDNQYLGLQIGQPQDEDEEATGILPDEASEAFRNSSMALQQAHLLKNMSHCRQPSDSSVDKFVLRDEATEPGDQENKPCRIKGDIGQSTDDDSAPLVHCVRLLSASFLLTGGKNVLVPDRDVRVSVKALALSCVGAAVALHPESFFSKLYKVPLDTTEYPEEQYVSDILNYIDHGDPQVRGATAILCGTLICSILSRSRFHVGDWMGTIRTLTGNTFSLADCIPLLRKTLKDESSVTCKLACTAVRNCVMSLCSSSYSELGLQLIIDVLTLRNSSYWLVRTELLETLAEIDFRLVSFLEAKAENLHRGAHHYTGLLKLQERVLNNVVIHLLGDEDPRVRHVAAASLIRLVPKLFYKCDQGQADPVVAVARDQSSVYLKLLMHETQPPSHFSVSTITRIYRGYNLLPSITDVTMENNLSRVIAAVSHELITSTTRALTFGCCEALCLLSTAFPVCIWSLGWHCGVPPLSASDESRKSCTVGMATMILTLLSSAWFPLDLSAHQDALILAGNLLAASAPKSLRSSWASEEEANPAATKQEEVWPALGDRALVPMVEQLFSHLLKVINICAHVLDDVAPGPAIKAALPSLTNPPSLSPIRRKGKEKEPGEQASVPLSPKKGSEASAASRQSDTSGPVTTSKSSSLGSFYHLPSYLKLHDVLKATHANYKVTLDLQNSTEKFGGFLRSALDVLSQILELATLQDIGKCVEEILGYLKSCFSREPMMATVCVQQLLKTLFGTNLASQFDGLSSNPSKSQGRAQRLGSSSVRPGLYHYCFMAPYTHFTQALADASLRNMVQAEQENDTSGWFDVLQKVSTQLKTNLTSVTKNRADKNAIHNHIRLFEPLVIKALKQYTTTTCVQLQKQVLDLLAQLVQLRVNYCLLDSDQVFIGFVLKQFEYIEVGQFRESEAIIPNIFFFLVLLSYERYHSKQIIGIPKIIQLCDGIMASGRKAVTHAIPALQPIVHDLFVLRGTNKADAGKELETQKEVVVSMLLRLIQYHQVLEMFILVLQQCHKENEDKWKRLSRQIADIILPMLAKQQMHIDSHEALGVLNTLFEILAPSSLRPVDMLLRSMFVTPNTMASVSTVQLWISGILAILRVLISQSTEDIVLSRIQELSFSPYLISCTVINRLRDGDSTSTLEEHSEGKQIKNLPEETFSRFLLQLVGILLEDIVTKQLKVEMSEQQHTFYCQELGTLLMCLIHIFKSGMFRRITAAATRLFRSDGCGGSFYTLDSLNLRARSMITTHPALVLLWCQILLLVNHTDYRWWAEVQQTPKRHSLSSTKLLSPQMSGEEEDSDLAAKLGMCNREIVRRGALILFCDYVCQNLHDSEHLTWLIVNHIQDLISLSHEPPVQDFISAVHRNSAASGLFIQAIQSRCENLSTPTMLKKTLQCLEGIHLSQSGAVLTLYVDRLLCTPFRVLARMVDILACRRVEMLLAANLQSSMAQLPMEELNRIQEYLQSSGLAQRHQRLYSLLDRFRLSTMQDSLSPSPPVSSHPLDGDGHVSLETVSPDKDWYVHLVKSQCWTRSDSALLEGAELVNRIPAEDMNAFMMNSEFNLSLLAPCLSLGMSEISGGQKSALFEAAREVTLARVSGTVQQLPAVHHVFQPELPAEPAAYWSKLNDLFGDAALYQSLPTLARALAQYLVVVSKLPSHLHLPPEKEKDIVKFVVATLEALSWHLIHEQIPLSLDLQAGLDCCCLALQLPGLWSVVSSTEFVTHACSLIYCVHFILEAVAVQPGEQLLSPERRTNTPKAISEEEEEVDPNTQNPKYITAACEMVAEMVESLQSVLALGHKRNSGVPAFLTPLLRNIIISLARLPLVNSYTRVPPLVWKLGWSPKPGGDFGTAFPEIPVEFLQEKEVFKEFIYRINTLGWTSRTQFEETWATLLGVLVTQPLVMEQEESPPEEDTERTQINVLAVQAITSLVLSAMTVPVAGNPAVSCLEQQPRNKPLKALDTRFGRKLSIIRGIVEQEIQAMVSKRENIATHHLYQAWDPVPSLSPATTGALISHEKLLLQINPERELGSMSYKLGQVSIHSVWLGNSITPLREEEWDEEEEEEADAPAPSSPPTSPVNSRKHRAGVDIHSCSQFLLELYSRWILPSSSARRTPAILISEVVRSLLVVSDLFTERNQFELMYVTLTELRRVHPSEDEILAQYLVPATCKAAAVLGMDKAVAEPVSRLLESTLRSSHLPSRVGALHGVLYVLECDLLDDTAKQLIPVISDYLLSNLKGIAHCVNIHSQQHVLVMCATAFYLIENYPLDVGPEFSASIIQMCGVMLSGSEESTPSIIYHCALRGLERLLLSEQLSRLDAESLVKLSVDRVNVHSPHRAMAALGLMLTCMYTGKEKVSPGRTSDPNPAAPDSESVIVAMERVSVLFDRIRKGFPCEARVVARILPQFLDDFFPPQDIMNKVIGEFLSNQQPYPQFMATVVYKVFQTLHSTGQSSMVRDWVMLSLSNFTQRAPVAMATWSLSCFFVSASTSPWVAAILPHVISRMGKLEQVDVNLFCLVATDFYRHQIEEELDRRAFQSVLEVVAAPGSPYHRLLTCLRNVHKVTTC
Numbers without * were called inactive; . = no result given. No stated cut-off is given here; in the data, active means inhibition above about 50%; inactive means the rest.

SMILES | Pf apPOL block | mHTT-CaM PPI inh
O=C(NCCCn1nc(-c2ccc(Cl)cc2)ccc1=O)C1CCCC1 | -25 | -9
CC(C)NC(=O)C1CCN(c2cnc(N3CCSCC3)nc2)CC1 | -1 | -6
CC(C)C[C@@H](COCc1ccc(C(F)(F)F)cc1)N1CCN(C(=O)c2ccc(C(F)(F)F)cc2)CCC1=O | -4 | 93*
Nc1ccc2cc(Br)c3ccccc3c2c1 | . | 59*
O=C(O)c1ccc(N2N=C(/C=C/c3ccccc3)CC2c2ccccc2)cc1 (stereo not drawn) | 1 | -26
CCOc1ccccc1NC(=O)c1c(NCc2cccnc2)sc2c1CCCCC2 | -17 | 80*
CCCCC(=O)NC(c1ccco1)c1cc(Cl)c2cccnc2c1O (stereo not drawn) | -1 | 66*
CCCCOc1ccc(NC(=O)CSc2cccc3cccnc23)cc1 | 1 | 8
Cc1ccc2nc(NC(=O)CSc3ccc4nnc(-c5ccccn5)n4n3)sc2c1 | 5 | 80*
Oc1ccccc1-c1cc(-c2ccccc2F)[nH]n1 | 6 | .
CCOC(=O)c1ccc(-n2c(C)ccc2C)cc1 | -6 | .
COCCN=C1Nc2ccccc2NC12CCCN(C(=O)Nc1ccc(OC)cc1C)C2 (stereo not drawn) | -2 | 70*
Cc1ccc(C2=NN3C(C2)c2ccccc2OC3c2ccccc2)o1 (stereo not drawn) | -8 | 30
CCCNc1cc(N2CCC(CCC(=O)NCCN3CCCCC3)CC2)ncn1 | -9 | 10
O=C(c1noc2c1CCCCC2)N1CCN(c2ccccc2F)CC1 | -2 | -13
Cc1ccc(NC(=O)Cn2c(C)nc3sc(C)c(C)c3c2=O)cc1F | -2 | 2
Cc1ccc(C(=O)N/C(=C/c2ccc3c(c2)OCO3)C(=O)O)cc1 | -4 | 10
Cc1ccccc1CC(=O)N1CCCC1C(=O)NCCc1csc(-c2ccccc2)n1 (stereo not drawn) | -7 | 14
Cc1c(C)c2cc3c(-c4ccc(F)cc4)coc3cc2oc1=O | -3 | 1
CCn1c(C2CCN(Cc3ccc(Cl)cc3)C2)nc2cccnc21 (stereo not drawn) | -12 | 57*
CNC(=O)c1cc(Nc2nnc(-c3ccc(C)c(S(N)(=O)=O)c3)c3ccccc23)ccc1OC | 6 | 27
CC1C(=O)N(Cc2cn(Cc3ccco3)nn2)CCS(=O)(=O)N1Cc1ccc(-c2ccccc2C(F)(F)F)cc1 (stereo not drawn) | -3 | 68*
COc1ccccc1C(NC(=O)C(C)C)c1ccc2cccnc2c1O (stereo not drawn) | -1 | 99*
Cc1ccc(Cl)cc1N1CCN(CC(O)COc2ccccc2[N+](=O)[O-])CC1 (stereo not drawn) | 6 | 91*
CCN(CCN(C)C)Cc1ccccc1Cl | -12 | 0
SMILES | Pf apPOL block | mHTT-CaM PPI inh
Cc1ccc(-n2nc(C)c3c2OC(N)=C(C#N)C3c2c(F)cccc2Cl)cc1 (stereo not drawn) | 0 | 10
O=C(Nc1cccc(-c2cn3ccsc3n2)c1)c1ccc(N2CCCC2)nn1 | 5 | 26
COc1ccc(/C=C2\C=C(c3ccccc3)N(c3ccc(F)cc3)C2=O)cc1 | 5 | 53*
COc1ccc(NC(=O)CSc2ccc(Cl)cc2)cc1OC | -12 | -2
CCc1ccc(NC(=O)C2CC(=O)N(CCc3c[nH]c4ccc(F)cc34)C2)cc1 (stereo not drawn) | -2 | 57*
O=C(Nc1cc(-c2ccccn2)no1)c1ccc(Cl)cc1 | 1 | 10
Cc1[nH]c2ccccc2c1C(c1ccco1)c1c(C)[nH]c2ccccc12 | -4 | 55*
O=C(NCCc1ccsc1)C(=O)Nc1ccon1 | -5 | -9
Cc1cc(C(=O)NCC2COC3(CCCCC3)O2)ccc1[N+](=O)[O-] (stereo not drawn) | -7 | -4
O=C(c1cccs1)N1N=C(c2cccs2)CC1c1cc([N+](=O)[O-])ccc1O (stereo not drawn) | 2 | 48
Cc1ccc(NC(=O)Cc2nc(-c3ccccn3)n[nH]2)cc1C | -15 | 96*
Cc1ccccc1Cn1cc(SCC(=O)N2CCOCC2)c2ccccc21 | 1 | 30
Cc1cc(C(=O)Nc2ccccc2)c(C)o1 | -9 | 5
O=C1CC(c2ccc(Cl)cc2)CC2=C1C(c1ccccc1[N+](=O)[O-])Nc1ccccc1N2 (stereo not drawn) | -7 | 25
O=C(NCc1nnc2n1CCCC2)c1ccc2ncccc2c1 | 1 | -1
Cc1cccc(CN2CCCn3nc(C(=O)NCCSCc4ccco4)cc3C2=O)c1 | -4 | 37
O=C(Nc1ccc(O)cc1)C1CC=CCC1 (stereo not drawn) | 0 | 70*
O=C(Cn1cnc2c(cnn2CCO)c1=O)Nc1cc(C(F)(F)F)ccc1Cl | 2 | -14
O=C1N=c2ccc(F)cc2=C1c1sc(Nc2ccc(F)cc2)nc1O | -13 | 22
COc1cc(CN2CCc3nc(Nc4ccccc4)ncc3C2)ccc1OC(C)C | -1 | 57*
CCCCNc1nc2ccncc2n(Cc2ccccc2)c1=O | -6 | -2
Cc1ccc(NS(=O)(=O)c2ccc(F)cc2)cc1 | -7 | -7
CC1C(c2ccc3ccccc3n2)=CNc2ccccc21 (stereo not drawn) | -1 | 91*
O=[N+]([O-])c1ccccc1OCC(O)CN1CCN(c2cccc(Cl)c2)CC1 (stereo not drawn) | -13 | 23
COc1ccc(C2Oc3ccccc3C3CC(c4ccc(C)o4)=NN32)cc1 (stereo not drawn) | -7 | 60*
SMILES | Pf apPOL block | mHTT-CaM PPI inh
Cn1cc2c3c(cccc31)CN(C(=O)C1CCCC1)CC2 | -4 | 39
Cc1nc2c(C(=O)NC3CCCCC3C)cnn2c(C)c1Cc1cccc(Cl)c1 (stereo not drawn) | -10 | 71*
O=C(NC1CC1)C1CCN(c2ccc(Sc3ccc(Br)cc3)nn2)CC1 | -8 | -7
COc1cc(C2C=C(c3cccc(NC(C)=O)c3)Nc3ncnn32)cc(OC)c1OC (stereo not drawn) | 61* | -3
COc1cccc(C2CC(c3cc(C)ccc3C)=NN2C(=O)CN2CCCCC2)c1 (stereo not drawn) | -7 | 67*
O=C(CC1(O)C(=O)N(Cc2ccc(Cl)cc2)c2ccccc21)c1cccnc1 (stereo not drawn) | -2 | 25
CC[N+]1(CC(O)COc2ccc(C34CC5CC(CC(C5)C3)C4)cc2)CCCC1 (stereo not drawn) | -3 | 28
O=C(c1ccoc1)N1CCCC(c2nncn2-c2ccccc2)C1 (stereo not drawn) | 0 | -7
COc1cc(C)nc2ccc(NC(=O)Nc3ccc(Cl)cc3)cc12 | 3 | 25
COc1cccc(-c2nc(C3CCN(C(=O)C4COc5ccccc5O4)CC3)no2)c1 (stereo not drawn) | 1 | 87*
CSc1ccccc1NC(=O)Cc1csc(NC(=O)c2ccccc2)n1 | -2 | 2
CCCC(=O)NC(c1ccccc1)c1cc(Cl)c2cccnc2c1O (stereo not drawn) | 0 | 18
CCN(CC)C1=Nc2ccccc2Oc2ccc(NC(=O)C(C)(C)C)cc21 | -1 | -2
CC(C)C(=O)NC(Oc1ccc(C=NC2CCS(=O)(=O)C2)cc1)C(Cl)(Cl)Cl (stereo not drawn) | -2 | 5
CCN1CCN(C(=O)C2CC(=O)N(c3ccc(F)cc3)C2)CC1 (stereo not drawn) | -7 | -1

Assay outcomes deposited in PubChem by University of Kansas High Throughput Screening Laboratory.
